Reference: ChEMBL document CHEMBL1201862, “PubChem BioAssay data set” (2004)
The whole screen tested about 410,000 compounds, of which about 5,100 (1.2%) were called active. Not shown: some 8% with an inconclusive outcome. This is one part of a sample in which actives are shown more often than they occur. The rule behind the calls is not given here.

test: High Throughput Screening for Foot and Mouth Disease Virus Antivirals.; assay type: functional; settings: read-out: Potency

Structure (SMILES) | AC50
CN(C)CCNC(=O)C1CCN(Cc2cc3ccccc3n2Cc2ccccc2)CC1 | 398 µM (active)
